What all share (test): MAPPIT interaction score (arbitrary units); higher = stronger binary interaction signal, active = hit call of the paper
One experiment deals with sqd. Particulars: MAPPIT configuration: N-C; pair source set: Lit-BM-16.
The target of a further experiment is saturn. Particulars: MAPPIT configuration: N-C; pair source set: screen_4.
Another experiment concerns the target up. The settings on record: MAPPIT configuration: N-N; pair source set: RRS.
A further experiment addresses spir. The settings on record: pair source set: RRS.
For a further experiment, the target named is yip2. The settings on record: MAPPIT configuration: N-N; pair source set: Curagen_high_conf.
The target in the next experiment is salr. Particulars: MAPPIT configuration: N-N; pair source set: Finley_Y2H.
The target in a further experiment is sac. Particulars: MAPPIT configuration: N-N; pair source set: RRS.
In another experiment the target is sip2. The settings on record: MAPPIT configuration: N-N; pair source set: Curagen_low_conf.
The target in another experiment is sw. The settings on record: pair source set: Lit-BM-16.
In a further experiment the target is rux. The settings on record: MAPPIT configuration: N-N; pair source set: Finley_Y2H.
The target in the next experiment is rst. Particulars: pair source set: Lit-BM-16.
The target of the next experiment is ras. Particulars: MAPPIT configuration: N-N; pair source set: Finley_Y2H.
The next experiment addresses tup. Particulars: MAPPIT configuration: N-N; pair source set: Curagen_low_conf.

Unmarked numbers belong to inactive results.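 The calls were made as follows: active = MAPPIT score above the 99th percentile of random reference set scores in the same batch; inactive = at or below it.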
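Also: HEK293T cells with Epo stimulation, STAT-responsive firefly luciferase reporter, fold induction versus unstimulated cells divided by the larger fold induction of two negative controls lacking either bait or prey.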

B1: Hrb27C (protein)
chain: MEEDERGKLFVGGLSWETTQENLSRYFCRFGDIIDCVVMKNNESGRSRGFGFVTFADPTNVNHVLQNGPHTLDGRTIDPKPCNPRTLQKPKKGGGYKVFLGGLPSNVTETDLRTFFNRYGKVTEVVIMYDQEKKKSRGFGFLSFEEESSVEHVTNERYINLNGKQVEIKKAEPRDGSGGQNSNNSTVGGAYGKLGNECSHWGPHHAPINMMQGQNGQMGGPPLNMPIGAPNMMPGYQGWGTSPQQQQYGYGNSGPGSYQGWGAPPGPQGPPPQWSNYAGPQQTQGYGGYDMYNSTSTGAPSGPSGGGSWNSWNMPPNSAGPTGAPGAGAGTATDMYSRAQAWATGGPSTTGPVGGMPRTGPGNSASKSGSEYDYGGYGSGYDYDYSNYVKQEGASNYGAGPRSAYGNDSSTQPPYATSQAV
Regarding B1, the MAPPIT interaction score with sqd is 2.4.

B2: ORMDL (protein)
chain: MTSIAGGHGEANPNSSWLSARGFWLAYLLGLLSVHLLFLSVPFVSIPWAWTATNLLHNAAHLYFLHVIKGAPWLSTENDPSRRWTHWEQIDDGVQMTTTRKFLTAVPIVLFLLTCLYTRNNTEHFIPNFISLVVVTLPKLPQFHGVRLFNINKY
Regarding B2, the MAPPIT interaction score in the experiment with saturn is 0.115.

B3: Pgd (protein)
chain: MSGQADIALIGLAVMGQNLILNMDEKGFVVCAYNRTVAKVKEFLANEAKDTKVIGADSLEDMVSKLKSPRKVMLLVKAGSAVDDFIQQLVPLLSAGDVIIDGGNSEYQDTSRRCDELAKLGLLFVGSGVSGGEEGARHGPSLMPGGHEAAWPLIQPIFQAICAKADGEPCCEWVGDGGAGHFVKMVHNGIEYGDMQLICEAYHIMKSLGLSADQMADEFGKWNSAELDSFLIEITRDILKYKDGKGYLLERIRDTAGQKGTGKWTAIAALQYGVPVTLIGEAVFSRCLSALKDERVQASSVLKGPSTKAQVANLTKFLDDIKHALYCAKIVSYAQGFMLMREAARENKWRLNYGGIALMWRGGCIIRSVFLGNIKDAYTSQPELSNLLLDDFFKKAIERGQDSWREVVANAFRWGIPVPALSTALSFYDGYRTAKLPANLLQAQRDYFGAHTYELLGQEGQFHHTNWTGTGGNVSASTYQA
B3: the MAPPIT interaction score with up is 0.146.

B4: Acp1 (protein)
chain: MKFAVAVIFTLALAMGVQSSVIPLLSQVAGHGLSYTAVSGPAVVASPWAVPAAHWPAAVNVASWPPAAIHAAAPAVLAAPAPAVVAAHAPSVVVAPVAHSGVYTAQTRGAIHTAPLAGHIQSVASINAAPAPGTL
As to B4, the results for the MAPPIT interaction score in the experiment with spir (MAPPIT configuration: N-C) and with spir (MAPPIT configuration: N-N) were 0.0271 and 0.686, respectively.

B5: swa (protein)
chain: MSLQDESFPTDELFDQLNNLSSSGARNTWFAEHHKPAVFERDTAPFLEICYADPDFDADGDVANKSAKTCVSDPVGRDQEDEDDYDEDVDGDDHKLGCEKAPLGSGRSSKAVSYQDIHSAYTKRRFQHVTSKVGQYIAEIQAQDQKRRNVKFAGFQRVNSMPESLTPTLQQVYVHDGDFKVDKNCQTHSNSDSNYNSNSNNSSSSFDRLLAENESLQQKINSLRVEAKRLQGFNEYVQERLDRKTDDFVKMKCNFETLRTELSECQQKLRRQQDNSQHHFMYHIRSATSAKATQTDFLVDTIPASGNVLVTPHPLGDLTYNSSKGSIELALLSVAPSARVAQNPVQVQRAIHPQSLDFSSVSTEADGSGSGEHRVETSSRALVRRTPAPNNSETSQPSSNDSAIEVEAHEEERPSSRRQWEQQGELISPRQWGQHEGMYYFDKRNNRVIEVMGFNISQGRNQSHDTIHNQSINDSQTRLLVHSMSMSHLEAHDHFRSKRTTLGSRMLRFLGPCVRCRNGDPLNRSNVTYKDGLPAMPEEEFVDQRNQR
B5: the MAPPIT interaction score with yip2 is 1.92.

B6: Pof (protein)
chain: MDSKRAALESGDGPDAKRLDTTDDQDKEASGGDGSQVMLAKHVAPYTGHGCTPPMESYLFEPTPAGSQLLPWKTSVDLDNDAELEKPTSDKKPDTAKLSRRELAKMRREHTLRALALERELTNKPGQTPASEVLLVRFPDPEITAPMLAGLSKDIRDVVLPISVAPRYCLVHLKAGADVEATICDINRVRFGTGHLRAELKPFSDEEQAEFIDPCSLYVGNIPFNMTTSAIKAYFANAMRVDIGVLKREKRARYAFVRYASPDQTMEAFKELVDSPLNSRTLTVRYRRLRKRAGMPMVQCATSFQALQSPNGDDDNTDCKVISPPPLESIIISDSDNCSDSSGNGKEDGKRKKKINEQEREIEKLKRQMAEYGAIIKSLQFRQNSLEDTFIPDLTPKVEPSVNPTGCLLGSNAVHLMRDIKKECDYLGIPDPVPATKPTTQAQDDSQKKAKRSCFGRLFTGPFRRGTSAMKTADEYEKDDRLEELYAQLERDPDP
On to B6, for which the MAPPIT interaction score in the experiment with salr is 0.283.

B7: insv (protein)
chain: MENQYQRIVSATAREDSQARRSKPLFLNAWSQTSSVDFEVLRSISAPDPQVEVENRALRDKVRYLEAKLQQHKDLLSQIHATSARMQQASSLLAESRPPTPPAVQSHHILTPPSSEICAPAQNPQILDYKIISAPDDADAIEIRLAAESLNSLSTSADSDRLEICLGDENHQQSNHHNSQQQYRISNGIKRDGSSESADTPLQFIKRRKLQEIQLQEEIPRQNIKLPAKPQVKARNGSFTDLNKGQQQNMDNVMVSIGPNNTCVPASVFENINWSVCSLATRKLLVTIFDRETLATHSMTGKPSPAFKDQDKPLKRMLDPGKIQDIIFAVTHKCNASEKEVRNAITTKCADENKMMKIQNVKRRSSGIKHEKENII
For the molecule B7, the MAPPIT interaction score with sac is -0.275.

B8: Mabi (protein)
chain: MEHHQIYRHKKFDMGRKIEKCDLQLKEELISRSGTPCTSRSPFDAANQSVSLGFSDQDADFPPLPKRRRLGSSSSSVSYQSASPIITEAIQDIFKYHVNMVRKFPKKERSPKDQERRNKNTIACRMSRRKKKFDDLQIEQQYKECSDEHLKIAEQSLRARVYLNHLKQLVKQEDHPLVSSRRVPEENTKSNFSIDYLIGGIKQEHA
With B8, the MAPPIT interaction score in the experiment with sip2 was 0.378.

B9: DCTN1-p150 (protein)
chain: MSEKNLKVGARVELTGKDLLGTVAYVGMTSFAVGKWVGVVLDEPKGKNSGSIKGQQYFQCDENCGMFVRPTQLRLLEAAPGSRRSIEDVSGATPTAAQPTKARLSSSRTSLSSSRQSLLGSRTQLTTSLSERTASSSSIGPRKSLAPQNSKDKESPSTSLAEGAPAASGGNGAASHASSKRASFVETGFLEILKPQFTPSQPLRSPSFTMPSNSGAEDKVALLEAQKTSAELQAQLADLTEKLETLKQRRNEDKERLREFDKMKIQFEQLQEFRTKIMGAQASLQKELLRAKQEAKDAIEAKEQHAQEMADLADNVEMITLDKEMAEEKADTLQLELESSKERIEELEVDLELLRSEMQNKAESAIGNISGGGDSPGLSTYEFKQLEQQNIRLKETLVRLRDLSAHDKHDIQKLSKELEMKRSEVTELERTKEKLSAKIDELEAIVADLQEQVDAALGAEEMVEQLAEKKMELEDKVKLLEEEIAQLEALEEVHEQLVESNHELELDLREELDLANGAKKEVLRERDAAIETIYDRDQTIVKFRELVQKLNDQLTELRDRNSSNEKESLQDPSLKMVTETIDYKQMFAESKAYTRAIDVQLRQIELSQANEHVQMLTAFMPESFMSRGGDHDSILVILLISRIVFKCDIVVSQTRERFPPVDAITREAVTQGHAVQQYAFKCRLLHYVHSLQCALHQILYGLNSCQPDTLLRAGSSLPEMVAQEKIVDGIIELLKSNQLDENSTTDNIEKCVAFFNAMNSVLLAGEQLLNEIQMIRDCVASLGAACESILSDTAIAKVIIQEAGATSDSVLLIQFLNENMESVRQQVKLIKRRLPSDQHVIKSGLSQHKVEAMRGLAQNISRIMSAMHQATKQSLAAIVSTIESDNAAEHTLPQEKYWALLTASCERIYEQDDRGPTQNFKTLLAQANSDLQLIAQHLLDKEYDIISAANNASNQQKSGAHSTPITQRAQLIKKQLEQKNVLAATLENREADVKQLKVAAKMKQNELSEMQIRKDLAEKKLSVLQNEYEHAVDKWKQKYEETSLQLQLKEKEFEETMDHLQSDIDALESEKSDLRDKLKLNSTTGKVQPGSESHSPHNISLSGNTSTAPGISNVSYSAPAGTAPVVAEEVELLKNAFNQERNQRLRLQAQDMRAKLSQFEPLHVPQPQDQRITALESELTRMKHAWVLSLLQVRSQDSVNSGTRIDAVALQRRNQPVPLKGEISSKASQLASDILTEYLQRKPHRATHGQFASFPTVDVKRVLQI
On to B9, for which the MAPPIT interaction score with sw (MAPPIT configuration: N-C) was 0.412; with sw (MAPPIT configuration: N-N) it was -0.153.

B10: hfp (protein)
chain: MGSNDRASRSPRSDDQREISDMPATKRTRSDSGKSTDSKIPYLSQPLYDLKQTGDVKFGPGTRSALLGLLGGALPKLSSEQHDLVSKAKKYAMEQSIKMVLMKQTLAHQQQQLATQRTQVQRQQALALMCRVYVGSISFELKEDTIRVAFTPFGPIKSINMSWDPITQKHKGFAFVEYEIPEGAQLALEQMNGALMGGRNIKVGRPSNMPQAQQVIDEVQEEAKSFNRIYVASIHPDLSEEDIKSVFEAFGPILYCKLAQGTSLHTHKGYGFIEYANKQAMDEAIASMNLFDLGGQLLRVGRSITPPNALACPTTNSTMPTAAAVAAAAATAKIQALDAVASNAVLGLSQNTPVMAAGAVVTKVGAMPVVSAATSAAALHPALAQAAPALLPPGIFQAPTPVAPSLLGVPAGLQPLQAVVPTLPPPALLATPTLPMTVGGVGVGLVPTVATLAGAEASKGAAAAAALSAAANNAAVTAANLSENIKKAHEKQQEELQKKLMDEGDVQTLQQQENMSIKGQSARQLVMQRLMRPVDSRVIILRNMVGPEDVDETLQEEIQEECSKFGTVSRVIIFNEKQTENEDDDEAEIIVKIFVEFSAGAEAMRGKEALDGRFFGGRRVVAELYDQGIFDQGDLSG
With B10, the MAPPIT interaction score in the experiment with rux is 0.808.

B11: rst (protein)
chain: MLHTMQLLLLATIVGMVRSSPYTSYQNQRFAMEPQDQTAVVGARVTLPCRVINKQGTLQWTKDDFGLGTSRDLSGFERYAMVGSDEEGDYSLDIYPVMLDDDARYQCQVSPGPEGQPAIRSTFAGLTVLVPPEAPKITQGDVIYATEDRKVEIECVSVGGKPAAEITWIDGLGNVLTDNIEYTVIPLPDQRRFTAKSVLRLTPKKEHHNTNFSCQAQNTADRTYRSAKIRVEVKYAPKVKVNVMGSLPGGAGGSVGGAGGGSVHMSTGSRIVEHSQVRLECRADANPSDVRYRWFINDEPIIGGQKTEMVIRNVTRKFHDAIVKCEVQNSVGKSEDSETLDISYAPSFRQRPQSMEADVGSVVSLTCEVDSNPQPEIVWIQHPSDRVVGTSTNLTFSVSNETAGRYYCKANVPGYAEISADAYVYLKGSPAIGSQRTQYGLVGDTARIECFASSVPRARHVSWTFNGQEISSESGHDYSILVDAVPGGVKSTLIIRDSQAYHYGKYNCTVVNDYGNDVAEIQLQAKKSVSLLMTIVGGISVVAFLLVLTILVVVYIKCKKRTKLPPADVISEHQITKNGGVSCKLEPGDRTSNYSDLKVDISGGYVPYGDYSTHYSPPPQYLTTCSTKSNGSSTIMQNNHQNQLQLQQQQQQSHHQHHTQTTTLPMTFLTNSSGGSLTGSIIGSREIRQDNGLPSLQSTTASVVSSSPNGSCSNQSTTAATTTTTHVVVPSSMALSVDPRYSAIYGNPYLRSSNSSLLPPPTAV
Consider B11, for which the MAPPIT interaction score with rst (MAPPIT configuration: N-C) is 1.64; in the experiment with rst (MAPPIT configuration: N-N) it was 0.661.

B12: peg (protein)
chain: MKLSAVLLAIALLALSLVQCLGLPDPSTKCVMECDTQEYRSICAADDKGSTKTYRNLCVMKTENCLQNANFQKISDKECP
Regarding B12, the MAPPIT interaction score in the experiment with ras was -1.69.

B13: Fcp3C (protein)
chain: MDGAKAEVFSVSVDTKMGAFKNSLLLLTLLLAIHLEASKIVYKKPLYGNSNIIKDKRIKTKPVKLETSTMSSTGVASSSTTAEEDWPTAVEFVIMTTPASELEASTETIGNNGTTETTVGEAPIIGSSEGSTRSMEPTTASPLMSTNPSSSSSLVSTIPLPPTAGLPVQDNQPVPCTCGVFLSSQIPNGLPTKPLIHQELDHMFPCNAIGRKQCQTKCLETIVQHLPNSANIVCSALGHDCHKERAYLFIKNCHNQWVNTNLQAGREYCCRSGVPYRCPLMG
With B13, the MAPPIT interaction score with tup is -0.265.

Values taken from the supplement of paper PMC10105736.
